# Laboratory results published in PubChem BioAssay (NCI).
# Compounds without any hit were thinned out: in the full panel of roughly 83,000, 20% have a hit.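 48-hour exposure, single concentration, 96-well plates; percent growth endpoint where 0 means no net growth. Active: below 10.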 Unmarked numbers belong to inactive results. Activity calls are given as the source filed them.
# How the values were obtained:
# Assay in all cases: NCI-60 one-dose screen, 48 h (100 = growth as untreated, 0 = no growth, -100 = all killed)
# Conditions in all cases: 10 µM unless noted
# NCI-H23 lung = test system: NCI-H23 lung
# NCI-H226 lung = test system: NCI-H226 lung
# NCI-H322M lung = test system: NCI-H322M lung
# HOP-62 NSCLC = test system: HOP-62 NSCLC
# NCI-H460 lung = test system: NCI-H460 lung
# HOP-92 NSCLC = test system: HOP-92 NSCLC
# NCI-H522 lung = test system: NCI-H522 lung
# 786-0 renal = test system: 786-0 renal
# COLO 205 colon = test system: COLO 205 colon
# A549/ATCC NSCLC = test system: A549/ATCC NSCLC
Compound,growth (NCI-H23 lung),growth (NCI-H226 lung),growth (NCI-H322M lung),growth (HOP-62 NSCLC),growth (NCI-H460 lung),growth (HOP-92 NSCLC),growth (NCI-H522 lung),growth (786-0 renal),growth (COLO 205 colon),growth (A549/ATCC NSCLC)
C(=N\Nc1nnc2n1N=C(c1ccccc1)CS2)/c1ccc(OCc2ccccc2)cc1,103%,88.9%,107%,110%,106%,110%,88.1%,110%,112%,
O=C(Nc1cccc2c1C(=O)c1cccc(NC(=O)c3ccc(C(=O)Nc4cccc5c4C(=O)c4cccc(NC(=O)c6ccccc6)c4C5=O)cc3)c1C2=O)c1ccccc1,98%,74.1%,98.8%,103%,111%,58.4%,84.7%,109%,111%,
COc1ccc(-c2nc(SCCC(C)C)nc(N/N=C(/C)c3ccc(N)cc3)c2C#N)cc1,92.9%,88.9%,86%,89.9%,101%,96.8%,90.6%,97.9%,109%,
O=C(/C=C/c1cccc([N+](=O)[O-])c1)c1ccc(Nc2nc(Nc3ccc(F)cc3)nc(Nc3ccc(Cl)cc3)n2)cc1,81.4%,87.2%,87.6%,151%,91.9%,50.9%,82.8%,99.4%,91.2%,
C#C[C@]1(O)CC[C@H]2[C@@H]3CC=C4c5sc(-c6ccccc6)nc5CC[C@]4(C)[C@H]3CC[C@@]21C,84.1%,99.6%,86.7%,99.5%,75.5%,77%,77.9%,42.9%,116%,
N#CC1=C(N)Oc2c(ccc3ccccc23)C1c1cc2ccccc2n2nnnc12 (centres undefined),36.6%,53.6%,34%,24.6%,11.3%,49.2%,12.3%,13.4%,48.4%,
COc1cc(OCc2cccc(-c3ccc4c(c3)OCCO4)c2C)cc(OC)c1C=O,52.4%,32.6%,85.3%,73.4%,72.2%,79.5%,42.7%,67.1%,40.8%,69%
CS(=O)(=O)c1cccc(Nc2ncc3cc(-c4ccccc4Cl)ccc3n2)c1,26.7%,31.1%,26.8%,15.3%,5.47% (active),-1.06% (active),-44.3% (active),12.2%,-8.05% (active),
COc1cccc(/C=C/C(=O)/C=C(/C=C/c2cccc(OC)c2OC)OB(F)F)c1OC,44.2%,107%,92.5%,80.3%,90.7%,103%,17.4%,45.1%,32.9%,88.7%
COc1cc(NC(=O)c2cncnc2Nc2ccc3c(ccn3Cc3cccc(F)c3)c2)cc(OC)c1,79.1%,80.3%,84.1%,52.7%,45.9%,83.4%,44.3%,81.1%,61.3%,
O=C1/C(=C/c2cccc(Br)c2)COc2ccc(O)c(O)c21,17%,83.4%,25.7%,-30.8% (active),5.86% (active),-41.1% (active),-67.6% (active),-86.9% (active),6.56% (active),
COc1cc2c(c(OC)c1OC)C(=O)CC(c1cccc(C(=O)Nc3ccc(Br)cc3)c1)O2 (centres undefined),60.3%,37.6%,59.9%,86%,78.8%,-8.2% (active),48.5%,71.8%,81.7%,78.8%
Cc1cc2c(C(C)C)c(O)c(O)c(/C=N/O)c2c(O)c1-c1c(C)cc2c(C(C)C)c(O)c(O)c(/C=N/O)c2c1O,27.3%,33.2%,35.9%,11.8%,2.59% (active),8.85% (active),-25.7% (active),22.2%,2.49% (active),
COc1cccc(-c2nn(-c3ccccc3)cc2-c2ccnc(-c3cccnc3)c2)c1,86.5%,95%,109%,97.4%,92%,95%,86.9%,98.1%,94.3%,
